Data published in the supplement of paper PMC10127200.
Structures can show the parent of a compound that is named as a salt.

Experiments:
Assay in all cases: Euclidean distance of Cell Painting phenotypic profile (signed KS, 77 features) to DMSO centroid (dimensionless distance); 5 or 10 uM (library dependent); higher = stronger phenotypic change vs DMSO (phenoactivity)
Settings in all cases: 48 h
[1] = system: 786-O
In short: (§1)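 Five cancer lines, together with a healthy fibroblast line, received library compounds for 48 h at a library-dependent 10 or 5 uM and 0.1% DMSO final. Harmony then derived 77 features from confocal 20X images (9 fields/well) of the stained cells, scoring each as a signed Kolmogorov-Smirnov statistic against same-plate vehicle wells. After plate-position correction, correlation weighting and replicate averaging at the top dose, phenoactivity was taken as each profile's Euclidean distance to the median vehicle profile.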

[2] = system: A549
In short: as §1

[3] = system: DU145
In short: as §1

[4] = system: FB
In short: as §1

[5] = system: HEPG2
In short: as §1

[6] = system: OVCAR4
In short: as §1

SMILES	Euclidean distance [1]	Euclidean distance [2]	Euclidean distance [3]	Euclidean distance [4]	Euclidean distance [5]	Euclidean distance [6]
CC1(C)OC[C@@H](COC(=O)CCc2ccc(OC[C@@H](O)CNCCNC(=O)N3CCOCC3)cc2)O1 [Landiolol hydrochloride]	1.18	0.835	1.25	1.04	0.692	1.25
C[C@@H](O)[C@H]1C(=O)N2C(C(=O)O)=C(S[C@@H]3CN[C@H](C(=O)N(C)C)C3)[C@H](C)[C@H]12 [Meropenem]	1.75	1.63	0.873	1.2	1.05	1.15
CC(C)CC(N)=O [Isovaleramide]	1.41	1.09	0.731	0.571	1.21	1.81
CCc1cc(/C(C)=N/OCc2ccc(C3CCCCC3)c(C(F)(F)F)c2)ccc1CN1CC(C(=O)O)C1 [BAF312 (Siponimod)]	1.61	1.05	1.31	0.66	0.538	1.25
CNCCC=C1c2ccccc2CCc2ccccc21 [Nortriptyline hydrochloride]	1.69	1.13	1.37	1.82	1.8	1.69
CCn1c(=O)c(-c2cc(NC(=O)Nc3ccccc3)c(F)cc2Br)cc2cnc(NC)cc21	1.21	1.59	1.77	2.62	1.61	1.1
N#Cc1cnc(Nc2cc(NC[C@H]3CNCCO3)c(C(F)(F)F)cn2)cn1	3.22	2.16	2.89	3.11	2.5	1.99
O=C1c2cccc3c2[C@H](CCC3)CN1[C@@H]1CN2CCC1CC2 [Palonosetron HCl]	1.56	0.602	0.971	0.972	1.29	1.22
C=C[C@@H]1C[C@]1(NC(=O)[C@@H]1C[C@@H]2CN1C(=O)[C@H](C(C)(C)C)NC(=O)O[C@@H]1C[C@H]1CCCCCc1nc3ccc(OC)cc3nc1O2)C(=O)NS(=O)(=O)C1CC1 [Grazoprevir]	1.16	1.31	1.33	1.88	0.937	1.22
CNCCCN1c2ccccc2CCc2ccccc21 [Desipramine Hydrochloride]	0.817	1.07	1.11	1.73	1.43	1.25
Cn1cnc([N+](=O)[O-])c1Sc1ncnc2[nH]cnc12 [Azathioprine]	0.644	0.642	1.33	1.04	2.09	0.817
CCNC(=O)CC[C@H](N)C(=O)O [L-Theanine]	1.64	1.8	1.57	2.05	1.4	2.17
Nc1nc(OCc2cc(Br)cs2)c2[nH]cnc2n1 [Lomeguatrib]	1.07	1.13	1.15	1.29	0.861	1.04
COc1cc2c(Nc3ccc(NC(=O)c4ccccc4)cc3)ncnc2cc1OCCCN1CCOCC1	2.71	3.81	3.11	2.7	1.92	3.02
OCc1cc(C(O)CNCCCCCCOCCCCc2ccccc2)ccc1O (centres undefined) [Salmeterol Xinafoate]	1.27	1.68	1.58	2.11	2.19	1.28
CC(=O)NS(=O)(=O)c1ccc(N)cc1 [Sulfacetamide]	1.08	0.619	1.45	1.07	0.298	1.01
CSc1ccc(C(=O)/C=C/c2cc(C)c(OC(C)(C)C(=O)O)c(C)c2)cc1 [Elafibranor]	1.24	1.28	0.801	1.43	0.747	0.978
O=C(O)c1cc(O)c2c(c1)[C@@H]([C@H]1c3cc(C(=O)O)cc(O)c3C(=O)c3c(O[C@@H]4O[C@H](CO)[C@@H](O)[C@H](O)[C@H]4O)cccc31)c1cccc(O[C@@H]3O[C@H](CO)[C@@H](O)[C@H](O)[C@H]3O)c1C2=O [Sennoside B]	1.31	0.866	0.808	0.988	0.382	0.952
CC#CCn1c(N2CCC[C@@H](N)C2)nc2c1c(=O)n(Cc1nc(C)c3ccccc3n1)c(=O)n2C [Linagliptin]	0.904	0.984	0.641	1.4	0.628	0.529
